The list is not random: actives were taken first. Their share in the collection is about 5.4%.
aDG glyco act = alpha-DG glycosylation activation; actives 0.22% (n = 360,000); activation, % at 10 µM; Pro5-aDG cells, alpha-DG glycosylation AlphaScreen (IIH6); 0% Pro5, 100% B10-LARGE cell signal;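 active = activation of at least 8% versus controls, or a plate z-score of at least 8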;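 note: Pro5 are CHO cells carrying HIG-tagged alpha-DG that lacks glycosylation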
APOBEC3G inh = APOBEC3G (human) deaminase inhibition | recombinant A3G, ssDNA deamination FAM/TAMRA fluorescence | Q9HC16 | actives 0.28% (n = 330,000) | inhibition, % at 20 µM;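 active = inhibition of at least 40% at 20 µM, with no more than 30% in the related APOBEC3A deaminase screen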;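 note: plate controls were DMSO wells with A3G for no effect and wells lacking A3G enzyme for full effect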
ALR H2O2 inh = human ALR oxidase inhibition via reduced H2O2; P55789; purified ALR, DTT oxidation, H2O2 HRP-luminol luminescence; inhibition, % (concentration not given with the values); actives 3.8% (n = 290,000); AID 485317;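 active = mean replicate inhibition above about 79%, with every replicate also reaching it, limit read from the data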
PHOSPHO1 block = blocks human PHOSPHO1 phosphatase activity; recombinant PHOSPHO1, absorbance phosphatase assay; inhibition, % at 13.3 µM; actives 1.1% (n = 290,000); in the data active = inhibition above about 60%
Target sequence (Q8TCT1 whole entry, looked up): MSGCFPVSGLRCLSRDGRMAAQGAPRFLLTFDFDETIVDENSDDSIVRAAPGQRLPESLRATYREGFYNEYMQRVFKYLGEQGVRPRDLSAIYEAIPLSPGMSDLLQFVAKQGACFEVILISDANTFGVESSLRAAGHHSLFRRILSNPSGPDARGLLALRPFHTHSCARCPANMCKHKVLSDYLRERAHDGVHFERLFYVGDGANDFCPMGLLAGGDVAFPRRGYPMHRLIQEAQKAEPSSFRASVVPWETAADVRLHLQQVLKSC
rCAG binder = r(CAG) repeat RNA binding; actives 1.3% (n = 370,000); inhibition, % at 3 µM; TO-PRO-1 dye displacement fluorescence; AID 651821;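 active = inhibition above the plate cutoff, the mean of all test compounds on that plate plus 3 SD, cut at about 35% in these data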;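 note: 0% = DMSO alone and 100% = 100 µM mitoxantrone as full dye displacement; higher means more dye released from RNA so lower well fluorescence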
A3A deaminase = inhibitors of human APOBEC3A DNA deaminase; AID 493011; recombinant A3A, FAM/TAMRA ssDNA deamination fluorescence; inhibition, % at 20 µM; P31941; actives 0.41% (n = 330,000);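 active = at least 40% inhibition at 20 µM here, with at most 30% in a related deaminase screen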;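 note: plate controls were A3A with DMSO for no effect and wells lacking A3A enzyme for full effect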
Target sequence (P31941 whole entry, looked up): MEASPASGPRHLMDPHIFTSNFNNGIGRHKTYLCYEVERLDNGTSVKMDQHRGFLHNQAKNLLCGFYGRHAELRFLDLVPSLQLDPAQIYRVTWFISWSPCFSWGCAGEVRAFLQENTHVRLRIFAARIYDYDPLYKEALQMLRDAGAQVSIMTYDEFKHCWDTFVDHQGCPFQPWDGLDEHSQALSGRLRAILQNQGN
aDG conf = alpha-DG glycosylation activation, confirmation. shares compounds with aDG glyco act. Pro5-aDG cells, IIH6 AlphaLISA; scaled to LARGE-overexpressing B10 cells as 100%. activation, % at 10 µM (by protocol). actives 17% (n = 600). AID 651671;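 active = activation of at least 7% in one or more replicates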;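 note: cells exposed to compound for two days before detection; 0% = DMSO-treated Pro5 cells and 100% = DMSO-treated B10-LARGE cells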
* hit, by the source's call; u = inconclusive; x = not tested or not shown.

SMILES	aDG glyco act	APOBEC3G inh	ALR H2O2 inh	PHOSPHO1 block	rCAG binder	A3A deaminase	aDG conf
CCCCNC(=O)C[C@H]1C[C@@]2(C(=O)OC)C(=C[C@H](C(C)(C)C)O[C@@H]2C)N(Cc2cccc3ccccc23)C1=O	x	x	x	x	6	x	x
Cc1cc(SCC(=O)c2ccc3c(c2)OCO3)nc2ccccc12	0	-2	-1	23	9	1	x
Cc1ccc(S(=O)(=O)/N=C2/NC(=O)/C(=C/c3ccncc3)S2)cc1	x	-3	30	3	4	-2	x
O=C(CSc1nnc(-c2cccs2)o1)Nc1cccc2ccccc12	x	x	x	x	1	x	x
Cc1ccccc1NCc1ccc([N+](=O)[O-])s1	0	-6	x	x	-2	-2	x
Cc1c(Br)c([N+](=O)[O-])nn1CC(=O)N1CCCc2ccccc21	4.4*	-5	x	-10	2	-3	-1
O=C(CNc1ccccc1)NNC1=NCCC1	0	-6	2	0	2	-2	x
CCCCCNCC(=O)Nc1cccc(C(=O)Nc2cccc(C(F)(F)F)c2)c1	16*	-5	-115	32	-1	2	10*
O=C(NCc1cccnc1)c1ccc(-c2cc3ccccc3oc2=O)cc1	5.6*	-1	-12	43	-1	2	0
Cc1ccc(C(=O)O)cc1NC(=S)NC(=O)Cc1ccccc1	0	-5	2	26	4	-3	x
COc1ccc(-c2cc(C3CCN(c4ccc(C(C)=O)cc4[N+](=O)[O-])CC3)[nH]n2)cc1	10*	-7	4	28	10	-5	4
CCOC(=O)c1cnc(-n2nc(C)cc2C)nc1Nc1ccc(C)cc1	6.5*	x	x	-11	1	x	2
COc1ccccc1/C=N/NC(=O)C(NC(=O)c1ccccc1)=C(C)C	32*	-1	x	-2	4	-1	0
Cc1ccc(NC(=O)Cc2nn(C)c(=O)c3ccccc23)cc1F	10*	-3	-9	0	-1	-3	2
COc1ccc(NC(=O)O/N=C/c2ccc(Br)cc2)cc1	0	-5	-6	46	2	-4	x
CC(COc1cccc(C(F)(F)F)c1)CN1CCC(C(O)(c2ccccc2)c2ccccc2)CC1 (configuration not stated)	x	x	x	x	2	x	x
Cc1ccc(S(=O)(=O)N2CC3(O)CN(C(=O)OC(C)C)N(C(=O)OC(C)C)CC3(OC(=O)NCc3ccccc3F)C2)cc1 (configuration not stated)	0	x	x	x	1	x	x
COc1ccc(-c2ccc3c(c2)S(=O)(=O)c2cccc(C(=O)NC4CCCCC4)c2C3=O)cc1OC	71*	-1	2	x	x	-1	0
COC(=O)[C@]12C[C@H](CC(=O)N3CCCCC3)C(=O)N(Cc3ccccc3)C1=C[C@H](C(C)C)O[C@@H]2C1CC1	x	x	x	x	1	x	x
O=C(Cn1ncc2c(=O)oc3ccccc3c21)NCC1COc2ccccc2O1 (configuration not stated)	8.2*	-1	-7	9	2	-1	0
CCCN1C(=O)/C(=c2\sc3nc(=O)c(Cc4ccc(C)cc4)nn3c2=O)c2ccccc21	0	-4	32	35	5	-4	x
CCNC(=O)Nc1cc(S(=O)(=O)Nc2ccc(OC)cc2)ccc1N1CCOCC1	4.9*	-6	5	x	x	0	-1
O=C1C(=O)N(CCS(=O)(=O)c2ccccc2)c2ccc(F)cc21	7.6*	0	-7	7	3	2	5.4*
COC(=O)C1=C(C)N(Cc2ccc(Br)cc2)C(=S)NC1c1ccc(OC)cc1 (configuration not stated)	x	x	x	x	4	x	x
Oc1cnc2ccccc2c1CN1CCOCC1	0	-5	1	6	-2	-5	x
SMILES	aDG glyco act	APOBEC3G inh	ALR H2O2 inh	PHOSPHO1 block	rCAG binder	A3A deaminase	aDG conf
O=C1C(Cl)=C(NCCCO)C(=O)c2ccccc21	8.7*	-5	-22	8	-1	-3	3.2*
Cc1ccc(-n2c(SCC(=O)Nc3ccccc3-c3ccccc3)nnc2-c2cnccn2)cc1	x	x	x	x	6	x	x
CCNC(=O)N(CC)C[C@H]1N[C@@](C)(C(=O)OC)[C@H]2C(=O)N(Cc3ccccc3)C(=O)[C@@H]12	7.1*	-6	x	x	1	-5	-1
CN1C(=O)C(CC#N)(C2(CC#N)C(=O)N(C)c3ccccc32)c2ccccc21 (configuration not stated)	0	x	x	x	-1	x	x
Cc1cc(OCc2nc(-c3cccs3)no2)cc(C)c1Cl	7.7*	-3	0	-2	1	-2	0
COCCNc1nc(NCc2ccc(C(C)C)cc2)c2sccc2n1	7.3*	x	x	x	-1	x	3
C/C(C=NNC(=O)CSc1nc2ccccc2n1C)=C\c1ccccc1	x	x	x	x	3	x	x
CN1CC2(Cc3c1ccc1ccccc31)C(=O)OC(C)(C)OC2=O	6.4*	-6	u	18	1	-7	-1
CC(C)C[C@H]1COCCS(=O)(=O)N1Cc1ccccc1F	6.1*	18	-4	x	-1	2	0
CCCCc1ccc(NC(=O)N2CCN(c3cc(C)nc4ccccc34)CC2)c(C)c1	3.3*	-4	-4	x	x	1	4
CCc1nc(CN2CCCC(C(=O)c3ccc4c5c(cccc35)CC4)C2)c(C)[nH]1 (configuration not stated)	7.3*	-8	-20	60*	9	-3	-1
COc1cc(-c2ccc(NC(=O)CN3CCC(C)CC3)c(OC)c2)ccc1NC(=O)CN1CCC(C)CC1	18*	x	x	-4	0	x	4.0*
Cc1cc(N2CCN(C(=O)Nc3ccc(F)cc3F)CC2)c2ccccc2n1	0	-2	-1	x	x	0	x
CC(=O)Nc1nc(CC(=O)c2ccccc2)cs1	8.4*	-15	4	43	4	-3	1
C[C@@H]1CN([C@@H](C)CO)C(=O)CCCn2nncc2CO[C@@H]1CN(C)C(=O)Nc1ccc(C(C)(C)C)cc1	14*	x	x	x	6	x	-1
Cc1cccc2cc(C#N)c(SCC(=O)Nc3ccccc3N3CCOCC3)nc12	4.9*	-20	2	-22	7	-11	-1
N#Cc1ccsc1NC(=O)CSc1ncn[nH]1	0	-1	-3	14	3	4	x
Cc1cc(N2CCN(C(=O)OC(C)(C)C)C[C@@H]2C)ccc1N1C[C@@H](C)O[C@@H](C)C1	x	x	x	x	0	x	x
C/C(=N\NC(=O)CCCNc1ccccc1)c1ccncc1	0	-4	48	25	0	-7	x
CC(C)NC(=O)N(C)C[C@H]1Oc2ccc(NS(=O)(=O)c3cn(C)cn3)cc2C(=O)N([C@H](C)CO)C[C@@H]1C	9.3*	-5	0	x	-1	0	2
CC(C)(C)c1ccc(OCCCNC2CCCC2)cc1	6.7*	-7	2	10	2	-4	1
CCc1ccccc1NC(=O)COC(=O)c1c(C)nsc1NC	4.0*	-1	-1	x	0	-1	0

Bioassay records (PubChem)
